Data on 30 molecules can be found in PubChem BioAssay (EPA / NIEHS).

The source made the active and inactive calls. The calls were made as follows: active = hit-call score of the fitted dose curve at least 0.9, where 1 is the maximum; inactive = score below 0.9.

Read-out in one assay: Cyclin D1 (CCND1), CCND1 (gene 595)
As to the kind of experiment: LTEA_HepaRG_CCND1: Life Technologies and Expression Analysis (LTEA) Assay for Cyclin D1 (CCND1) using HepaRG (AID 2283451).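 As to AC50: differentiated human HepaRG liver cells in serum-free induction medium; TaqMan qRT-PCR transcript level normalised to ACTB GAPDH and POLR2A housekeeping genes.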 As to conditions: mRNA level, 48 h; actives raise or lower the signal. The procedure, abridged:
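Human liver HepaRG line; 48 h dosing, 8 conc. ≤100 uM, 0.5% DMSO; TaqMan qRT-PCR mRNA, 3 housekeeping genes; bidirectional curve fit vs DMSO.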
For `CCCCCCCCCC[N+](C)(C)[O-]`, the call was inactive.
As for `CCOCCOCCO`, the result was inactive.
On the same count and under the same terms, the result for `O=C1CCCCC1` reads “inactive”.
Still for that read-out and setting: in the case of `COC(=O)CCCC(=O)OC` it was “inactive”.
Consider `Nc1nc(=S)c2[nH]cnc2[nH]1`, for which the molecule was called inactive.
The same measure, in the same setting: the result for `Oc1ccc(O)cc1` reads “inactive”.
On to `CC(C)c1cccc(C(C)C)c1NC(=O)NS(=O)(=O)c1cc(C(C)(C)O)co1`, for which the result was inactive.
Still for that read-out and setting: in the case of `CCCCCCCCCCCCCCOS(=O)(=O)O` it was “inactive”; in that of `S=c1[nH]c2ccccc2s1`, “inactive”.
In the case of `NC1CCCCC1`, the call was inactive.
For the molecule `Cn1cnc2c1c(=O)[nH]c(=O)n2C`, the molecule was called inactive.
As for `Cc1cc(SC2=C(O)C[C@@](CCc3ccc(N)cc3)(C(C)C)OC2=O)c(C(C)(C)C)cc1CO`, the molecule was called inactive.
Turning to `CN(C)CCCN1c2ccccc2Sc2ccc(Cl)cc21`, the AC50 was 50 µM (active).
For `CC(=O)CC(c1ccccc1)c1c(O)c2ccccc2oc1=O` (configuration not stated), the outcome was inactive.
On the same count and under the same terms, in the case of `NC=O` it was “inactive”; in that of `CC(=O)S[C@H](C(=O)N[C@H]1Cc2ccccc2[C@H]2CCC[C@@H](C(=O)O)N2C1=O)C(C)C`, “inactive”.
For `COc1ccc(C(=O)Nc2nc3ccccc3c(NCc3ccccc3)c2C#N)cc1`, the AC50 was 16.8 µM (active).
Take `CCCCC(CC)CO` (configuration not stated): the call was inactive.
As to `CC(=O)OC1CC(C)OC(C)O1` (configuration not stated), the result was inactive.
In the case of `C=CCc1ccc(OC)c(OC)c1`, the call was inactive.
Take `CCCCc1nc2cccnc2n1Cc1ccc(-c2ccccc2-c2nnn[nH]2)cc1`: the molecule was classed as inactive.
Regarding `C=CCCCCCCCCCCCC`, the result was inactive.
Same read-out and setting: the result for `CCc1cc(C2=C(C(=O)O)N(c3ccccc3C(F)(F)F)S(=O)(=O)c3ccccc32)cc2c1OCO2` reads “inactive”.
Regarding `CCCCCCCCCCCCCCCCO`, the molecule was called inactive.
With `CCCC[C@H]1CN(CC2CCOCC2)C(=O)OC12CCN(C1(C)CCN(C(=O)c3c(C)ncnc3C)CC1)CC2`, the outcome was inactive.
In the case of `Nc1nc(Cl)nc2c1ncn2[C@H]1C[C@H](O)[C@@H](CO)O1`, the AC50 was 3.49 µM (active).
The same measure, in the same setting: in the case of `O=C1OC(c2ccc(O)cc2)(c2ccc(O)cc2)c2ccccc21` it was 78.7 µM (active).
For the molecule `CC(C)COC(=O)CCCCC(=O)OCC(C)C`, the molecule was classed as inactive.
On the same count and under the same terms, the result for `O=C1c2c(O)cccc2Cc2cccc(O)c21` reads “inactive”.
As for `CS(=O)(=O)c1ccc([C@@H](C[C@H]2CCC(=O)C2)C(=O)Nc2cnccn2)cc1Cl`, the AC50 is 1.64 µM (active).

Read-out in the next assay: catalase (CAT), CAT (gene 847)
As to the kind of experiment: LTEA_HepaRG_CAT: Life Technologies and Expression Analysis (LTEA) Assay for catalase (CAT) using HepaRG (AID 2283452).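 As to AC50: TaqMan qRT-PCR signal normalized to ACTB GAPDH and POLR2A housekeeping genes.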 The settings on record: mRNA level, 48 h; actives raise or lower the signal. The procedure, abridged: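 HepaRG cells in serum-free induction medium, 0.5% DMSO vehicle, exposed 48 h in duplicate over 8 half-log concentrations from 100 uM. CAT mRNA measured by qRT-PCR, normalized to ACTB, GAPDH, POLR2A; bidirectional fit versus DMSO.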
For the molecule `O=C1CCCCC1`, the molecule was classed as inactive.
Turning to `Nc1nc(=S)c2[nH]cnc2[nH]1`, the AC50 was 7.04 µM (active).
Take `Oc1ccc(O)cc1`: the molecule was classed as inactive.
With `S=c1[nH]c2ccccc2s1`, the call was inactive.
On the same count and under the same terms, in the case of `Cn1cnc2c1c(=O)[nH]c(=O)n2C` it was “inactive”.
Still for that read-out and setting: in the case of `Cc1cc(SC2=C(O)C[C@@](CCc3ccc(N)cc3)(C(C)C)OC2=O)c(C(C)(C)C)cc1CO` it was “inactive”.
For `CN(C)CCCN1c2ccccc2Sc2ccc(Cl)cc21`, the AC50 was 50 µM (active).
Same read-out and setting: in the case of `COc1ccc(C(=O)Nc2nc3ccccc3c(NCc3ccccc3)c2C#N)cc1` it was 18.7 µM (active).
Consider `CCCCC(CC)CO` (configuration not stated), for which the molecule was classed as inactive.
On to `CCCCCCCCCCCCCCCCO`, for which the AC50 was 9.92 µM (active).
With `CCCC[C@H]1CN(CC2CCOCC2)C(=O)OC12CCN(C1(C)CCN(C(=O)c3c(C)ncnc3C)CC1)CC2`, the molecule was called inactive.
Same read-out and setting: the result for `CC(C)COC(=O)CCCCC(=O)OCC(C)C` reads “inactive”; that for `CS(=O)(=O)c1ccc([C@@H](C[C@H]2CCC(=O)C2)C(=O)Nc2cnccn2)cc1Cl`, “inactive”.

Read-out in another assay: flavin-containing dimethylaniline monooxygenases 3 (FMO3), FMO3 (gene 2328)
As to the kind of experiment: LTEA_HepaRG_FMO3: Life Technologies and Expression Analysis (LTEA) Assay for flavin-containing dimethylaniline monooxygenases 3 (FMO3) using HepaRG (AID 2283453).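 As to AC50: differentiated human HepaRG liver cells in serum-free induction medium; FMO3 transcript by TaqMan qRT-PCR normalized to ACTB GAPDH and POLR2A.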 As to conditions: mRNA level, 48 h; actives raise or lower the signal. In a few lines:
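HepaRG, 48 h exposure, 8-pt half-log series from 100 uM, 0.5% DMSO vehicle, duplicates; FMO3 transcript by Fluidigm TaqMan qRT-PCR, housekeeping-normalized; gain/loss fit vs DMSO.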
As for `CCCCCCCCCC[N+](C)(C)[O-]`, the call was inactive.
Still for that read-out and setting: in the case of `CCOCCOCCO` it was “inactive”; in that of `O=C1CCCCC1`, “inactive”.
On the same count and under the same terms, in the case of `COC(=O)CCCC(=O)OC` it was “inactive”.
For the molecule `Nc1nc(=S)c2[nH]cnc2[nH]1`, the AC50 was 6.74 µM (active).
As to `Oc1ccc(O)cc1`, the result was inactive.
The same measure, in the same setting: in the case of `CC(C)c1cccc(C(C)C)c1NC(=O)NS(=O)(=O)c1cc(C(C)(C)O)co1` it was “inactive”; in that of `CCCCCCCCCCCCCCOS(=O)(=O)O`, “inactive”; in that of `S=c1[nH]c2ccccc2s1`, “inactive”.
Still for that read-out and setting: in the case of `NC1CCCCC1` it was “inactive”; in that of `Cn1cnc2c1c(=O)[nH]c(=O)n2C`, “inactive”; in that of `Cc1cc(SC2=C(O)C[C@@](CCc3ccc(N)cc3)(C(C)C)OC2=O)c(C(C)(C)C)cc1CO`, “inactive”.
For the molecule `CC(=O)CC(c1ccccc1)c1c(O)c2ccccc2oc1=O` (configuration not stated), the outcome was inactive.
Still for that read-out and setting: in the case of `NC=O` it was “inactive”; in that of `CC(=O)S[C@H](C(=O)N[C@H]1Cc2ccccc2[C@H]2CCC[C@@H](C(=O)O)N2C1=O)C(C)C`, “inactive”.
`COc1ccc(C(=O)Nc2nc3ccccc3c(NCc3ccccc3)c2C#N)cc1`: the AC50 is 16.2 µM (active).
In the case of `CCCCC(CC)CO` (configuration not stated), the molecule was classed as inactive.
The same measure, in the same setting: in the case of `CC(=O)OC1CC(C)OC(C)O1` (configuration not stated) it was “inactive”; in that of `C=CCc1ccc(OC)c(OC)c1`, “inactive”; in that of `CCCCc1nc2cccnc2n1Cc1ccc(-c2ccccc2-c2nnn[nH]2)cc1`, “inactive”.
Still for that read-out and setting: in the case of `C=CCCCCCCCCCCCC` it was “inactive”.
Consider `CCc1cc(C2=C(C(=O)O)N(c3ccccc3C(F)(F)F)S(=O)(=O)c3ccccc32)cc2c1OCO2`, for which the AC50 was 78.8 µM (active).
`CCCCCCCCCCCCCCCCO`: the result was inactive.
Regarding `CCCC[C@H]1CN(CC2CCOCC2)C(=O)OC12CCN(C1(C)CCN(C(=O)c3c(C)ncnc3C)CC1)CC2`, the molecule was classed as inactive.
For the molecule `Nc1nc(Cl)nc2c1ncn2[C@H]1C[C@H](O)[C@@H](CO)O1`, the AC50 was 2.05 µM (active).
On the same count and under the same terms, in the case of `O=C1OC(c2ccc(O)cc2)(c2ccc(O)cc2)c2ccccc21` it was 93.8 µM (active).
On to `CC(C)COC(=O)CCCCC(=O)OCC(C)C`, for which the result was inactive.
As to `O=C1c2c(O)cccc2Cc2cccc(O)c21`, the call was inactive.
The same measure, in the same setting: in the case of `CS(=O)(=O)c1ccc([C@@H](C[C@H]2CCC(=O)C2)C(=O)Nc2cnccn2)cc1Cl` it was “inactive”.
